Experimental data as given in the antibiotic and cytotoxicity screens of Wong et al. (2023).
The whole screen tested about 39,000 compounds, of which about 3,300 (8.5%) were called active. The entries come from a sample that favours actives as a whole.

The compounds below were run on HepG2 (assay: cytotoxicity call (relative viability < 0.9)). Settings: 10 µM.

Compound | cytotoxicity call
C[C@@H]1CN([C@H](C)CO)C(=O)c2cc(NS(=O)(=O)c3ccc(F)cc3)ccc2O[C@@H](C)CCCCO[C@H]1CN(C)Cc1ccc2c(c1)OCO2 | inactive
NC(=S)CS(=O)(=O)c1ccccn1 | inactive
C[C@@H]1CCCCO[C@H](CN(C)C(=O)Nc2ccc(F)cc2)[C@H](C)CN([C@H](C)CO)C(=O)c2cc(NS(=O)(=O)c3cccs3)ccc2O1 | inactive
CN(C)CCCCCCNC(=O)[C@H]1C[C@H]2C(=O)NCC(=O)N2[C@H]1c1cccc(OCCO)c1 | inactive
COc1ccc(NC(=O)Nc2ccc3c(c2)C(=O)N([C@H](C)CO)C[C@H](C)[C@H](CN(C)S(=O)(=O)c2ccc(F)cc2)OCCCC[C@H](C)O3)cc1 | inactive
COc1ccc(CNC(=O)C[C@@H]2C[C@@H]3c4cc(NC(=O)NC5CCCC5)ccc4O[C@@H]3[C@H](CO)O2)cc1 | inactive
O=C(O)c1ccc(-n2nc(-c3ccccc3O)nc2-c2ccccc2O)cc1 | active
C[C@@H]1CN([C@H](C)CO)C(=O)c2cc(NC(=O)c3ccccc3)ccc2O[C@@H](C)CCCCO[C@H]1CN(C)Cc1ccc(C(F)(F)F)cc1 | inactive
Cc1ccc(S(=O)(=O)N(C)C[C@@H]2Oc3ccc(NC(=O)Cn4cnnn4)cc3C(=O)N([C@@H](C)CO)C[C@@H]2C)cc1 | inactive
CCC(=O)N[C@@H]1CC[C@@H](CC(=O)OC)O[C@@H]1CO | inactive
C[C@@H]1CN([C@H](C)CO)C(=O)Cc2cc(NC(=O)NC3CCCCC3)ccc2O[C@H]1CN(C)Cc1ccc(C(F)(F)F)cc1 | inactive
C[C@H]1CN([C@@H](C)CO)C(=O)c2cc(NC(=O)Nc3ccc4c(c3)OCO4)ccc2O[C@@H]1CN(C)Cc1ccc(Oc2ccccc2)cc1 | active
Cc1ccc(S(=O)(=O)N(C)C[C@@H]2Oc3c(NS(=O)(=O)c4cccs4)cccc3C(=O)N([C@@H](C)CO)C[C@H]2C)cc1 | inactive
C[C@H](CO)N1C[C@H](C)[C@H](CN(C)Cc2ccncc2)Oc2ccc(NC(=O)Nc3cccc4ccccc34)cc2CC1=O | active
C[C@@H]1CN([C@@H](C)CO)C(=O)Cc2cc(NS(C)(=O)=O)ccc2O[C@H]1CN(C)S(=O)(=O)c1ccccc1 | inactive
COc1ccc(S(=O)(=O)Nc2ccc3c(c2)C(=O)N([C@H](C)CO)C[C@H](C)[C@H](CN(C)Cc2ccc(C(F)(F)F)cc2)OCCCC[C@H](C)O3)cc1 | inactive
Nc1cc2[nH]cnc2c(O)n1 | inactive
C[C@H]1CN([C@@H](C)CO)C(=O)c2cccc(NS(=O)(=O)c3ccccc3)c2O[C@H]1CN(C)Cc1ccc(Oc2ccccc2)cc1 | inactive
C[C@@H]1CN([C@@H](C)CO)C(=O)Cc2cc(NC(=O)Nc3ccc(F)cc3)ccc2O[C@H]1CN(C)Cc1ccc(Cl)c(Cl)c1 | active
C[C@@H]1CCCCO[C@@H](CN(C)CC2CCCCC2)[C@@H](C)CN([C@@H](C)CO)C(=O)c2cc(NC(=O)Nc3ccccc3)ccc2O1 | active
COC(=O)C(CC#Cc1ccc2c(c1)[C@]1(C(=O)N2)[C@H](c2ccc(O)cc2)N2[C@H](c3ccccc3)[C@H](c3ccccc3)OC(=O)[C@H]2[C@@H]1C(=O)NC[C@H](O)c1ccccc1)C(=O)OC | inactive
CC(C)C#Cc1ccc2c(c1)O[C@H](CN(C)S(=O)(=O)c1cn(C)cn1)[C@@H](C)CN([C@@H](C)CO)S2(=O)=O | inactive
